Out of some 320,000 compounds screened, about 1,300 (0.41%) were called active.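 How the source made its calls: active means percent inhibition above the average of all tested compounds plus 3 SD, set per screening campaign (cut at about 16% in these data); inactive means the rest.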 The sample as a whole holds a higher share of actives than the screen did.
molecular target: Insulin-degrading enzyme (Homo sapiens) (UniProt P14735); assay: cellular IDE Abeta-cleavage inhibition – fluorescence polarization, HEK cells, FAbetaB substrate, primary screen (AID 434962); details: at 5.59 µM, active compounds read high;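 further: IDE supplied by intact live HEK cells; FP after avidin binding of uncleaved biotin substrate so inhibition keeps polarization high; 0% = DMSO wells and 100% = 60 µM reference IDE inhibitor Ii1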
Sequence (P14735 whole entry, looked up): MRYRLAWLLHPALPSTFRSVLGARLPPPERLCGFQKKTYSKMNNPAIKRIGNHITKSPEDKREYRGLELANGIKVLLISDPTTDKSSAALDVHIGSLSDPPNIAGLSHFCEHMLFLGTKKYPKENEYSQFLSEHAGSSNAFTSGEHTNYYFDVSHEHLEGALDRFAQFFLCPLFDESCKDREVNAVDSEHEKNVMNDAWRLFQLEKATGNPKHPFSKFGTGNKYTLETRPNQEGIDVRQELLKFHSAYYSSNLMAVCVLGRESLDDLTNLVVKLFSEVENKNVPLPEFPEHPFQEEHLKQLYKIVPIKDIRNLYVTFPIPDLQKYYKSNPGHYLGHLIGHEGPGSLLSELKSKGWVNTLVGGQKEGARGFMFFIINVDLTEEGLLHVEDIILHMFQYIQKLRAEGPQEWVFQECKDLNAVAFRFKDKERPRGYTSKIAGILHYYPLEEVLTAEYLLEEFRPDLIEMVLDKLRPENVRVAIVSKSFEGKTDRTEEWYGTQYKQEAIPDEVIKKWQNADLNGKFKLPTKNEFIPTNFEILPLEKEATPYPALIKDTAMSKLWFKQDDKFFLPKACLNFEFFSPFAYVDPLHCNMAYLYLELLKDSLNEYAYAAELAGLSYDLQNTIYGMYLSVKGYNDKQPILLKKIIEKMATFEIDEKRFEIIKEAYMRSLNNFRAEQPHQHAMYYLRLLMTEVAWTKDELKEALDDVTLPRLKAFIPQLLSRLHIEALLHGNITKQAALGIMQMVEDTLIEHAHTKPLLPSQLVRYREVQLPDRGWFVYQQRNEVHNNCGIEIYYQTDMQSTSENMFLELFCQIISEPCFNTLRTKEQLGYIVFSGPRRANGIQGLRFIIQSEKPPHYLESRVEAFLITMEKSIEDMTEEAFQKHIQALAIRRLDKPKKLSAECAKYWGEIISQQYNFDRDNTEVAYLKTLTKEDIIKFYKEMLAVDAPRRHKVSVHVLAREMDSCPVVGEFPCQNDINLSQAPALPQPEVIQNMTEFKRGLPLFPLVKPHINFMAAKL

inhibition, active:
CCOc1cc2c(Cl)ncnc2c(OCC)c1OCC 17.1%
CC1(C)Cc2cccc(OCC(=O)N3CCN(c4ccc([N+](=O)[O-])cc4)CC3)c2O1 18.8%
NC(=O)c1c(Nc2nc3c(F)cccc3s2)sc2c1CCCC2 24.3%
COc1ccc(C2C=C(c3ccc(Br)cc3)Nc3nc(NS(C)(=O)=O)nn32)cc1 (centres undefined) 76.7%
CC1=CC(C)(C)Nc2ccc(OC(=O)CN3C(=O)C4CCCCC4C3=O)cc21 (centres undefined) 23.6%
Fc1ccc2[nH]c3c(N4CCSCC4)ncnc3c2c1 17.6%
CN(c1ccccc1)c1ccc(/C=c2\s/c(=C(/C#N)C(=O)C(C)(C)C)n(Cc3ccco3)c2=O)cc1 31%
COc1ccc(NS(=O)(=O)c2ccc(NC(=S)NC(=O)/C=C/c3ccc(C)cc3)cc2)nn1 24.2%
CC(C)OCCCNc1ncnc2c1[nH]c1ccc(F)cc12 27.3%
N#C/C(=C\c1ccc(N2CCOCC2)o1)C(=O)N1CCOCC1 20.9%
CCN(CC)c1ccc2cc(C(N)=O)/c(=N\NC(=O)c3ccncc3)oc2c1 64.9%
CN1C(=O)/C(=C/C=C2\SCCN2C)OC1=S 25.2%
O=C(C1=C[C@H](c2coc3ccccc3c2=O)C[C@H](OCc2ccc(CO)cc2)O1)N1CCN(Cc2ccccc2)CC1 18.4%
N#C/C(=C/c1ccc(N2CCCCC2)o1)C(=O)NCCc1c[nH]c2ccccc12 151%
Cc1cccc(-n2c(Cc3cc(=O)[nH]c(=O)[nH]3)nnc2SCC(=O)Nc2cccc(C(F)(F)F)c2)c1 18.2%
CCC(=C/c1sc2ccc3ccccc3c2[n+]1C)/C=C1\Sc2ccc3ccccc3c2N1C 50.5%

inhibition, inactive:
Cc1cc2c(cc1S(=O)(=O)NCc1ccc(Cl)cc1)OCC(=O)N2 5.28%
Cn1cncc1C#Cc1c(-c2ccsc2)sc2ccccc12 2.04%
CC(=O)[C@@]12O[C@@H]1C[C@H]1[C@@H]3CC[C@H]4C[C@@H](O)CC[C@]4(C)[C@H]3CC[C@@]12C 0.23%
O=C1NC(c2ccccc2)=NC1(Nc1ccccn1)C(F)(F)F (centres undefined) -2.81%
COc1ccccc1C(=O)OCC(=O)Nc1cccc(S(=O)(=O)NC2=NCCCCC2)c1 0.13%
N#CCc1ccc(OC(=O)c2cccnc2)cc1 -4.29%
O=C(Cn1nnc2ccccc2c1=O)Nc1cc(C(F)(F)F)ccc1N1CCOCC1 6.97%
Cc1cc2c(=O)n(C)c(SCC(=O)c3cc4ccccc4o3)nc2s1 1.59%
CN(C)Cc1ccc(F)cc1Sc1cc(Cl)ccc1Cl 7.05%
Cc1cc(C(=O)NCCc2ccc(Cl)cc2)c(C)o1 -1.15%
O=C1Nc2ccccc2/C1=C/c1ccnc2ccccc12 6.65%
COc1ccc(/C=C2\SC(=S)N(CCCC(=O)NC3CCCC3)C2=O)cc1OC -2.87%
COC(=O)c1cc(C(=O)OCC(=O)Nc2cc(C)on2)cc([N+](=O)[O-])c1 0.35%
O=S1(=O)CC(NCc2ccccc2)C(Nc2ccc(Cl)cc2)C1 (centres undefined) 0.58%
O=C(COC(=O)CCc1ccc(S(=O)(=O)N2CCOCC2)cc1)Nc1cccc(Cl)c1 1.15%
O=C(CN1C(=O)NC2(CCCCC2)C1=O)NCCc1c[nH]c2ccccc12 1.64%
CCOC(=O)c1csc(NC(=O)c2ccc(S(=O)(=O)N3CCCC3)cc2)n1 0.72%
COc1cccc(OC)c1C(=O)Nc1sc2c(c1C(N)=O)CCCC2 0.41%
CC1C(=O)Nc2ccc(S(=O)(=O)N3CCN(c4ccccc4F)CC3)cc2NC1=O (centres undefined) 1.3%
COc1ccccc1N(CC(=O)Nc1ccc(C(F)(F)F)cc1)S(C)(=O)=O -2.79%
O=C(/C=C/c1ccccc1)Oc1coc(CSc2ncccn2)cc1=O 4.39%
Cc1ccc(C)c(NC(=O)c2cc(-c3cc(C)cc(C)c3O)n[nH]2)c1 -3.27%
COC(=O)c1sccc1-n1cccc1C(=O)C(=O)N1CCCCC1 -0.4%
N#CC1=C(N)Oc2c(ccc3cccnc23)C1c1ccncc1 (centres undefined) 0.4%
Cc1cc(OCCCC(=O)NCCN2C(=O)S/C(=C\c3cccnc3)C2=O)ccc1Cl 3.84%
COc1ccccc1N(C)S(=O)(=O)c1ccc(C(=O)NC2CCCCCC2)cc1 -1.04%
CC(C)NC(=O)CSc1nnc(COc2ccccc2Cl)o1 -2.04%
O=Cc1c(Nc2ccccc2Cl)nc2ccccn2c1=O -3.69%
CCOC(=O)C(CC)/C(C)=N\NC(=O)c1cccc(C)c1 (centres undefined) -1%
O=C(CCc1nnc(Cc2ccc3c(c2)OCO3)o1)NCCc1ccccc1Cl 0.48%
Cc1cccc(CSc2ccc(-c3cccs3)nn2)c1 4.68%
Cc1ccc(NC2CCCN(C(=O)CCC3(C)CC3)C2)cc1C (centres undefined) 2.09%
CC(NC(=O)C(C)(C)C)C(c1cccs1)N1CCN(Cc2ccccc2)CC1 (centres undefined) -2.35%
CCc1ccc(N(C(=O)c2csnn2)C(C(=O)NC2CCCCC2)c2ccncc2)cc1 (centres undefined) 3.98%
CC(C)C(=O)Nc1c(O)c2ccccc2[nH]c1=O -1.36%
O=C(COc1ccc(S(=O)(=O)N2CCOCC2)cc1Cl)N1CCOCC1 0.54%
COCCN(Cc1nc(-c2ccc(C(F)(F)F)cc2)no1)C(C)C 1.82%
Cc1c(NC(=O)C(C)OC(=O)c2cc3c4ccccc4n(C)c3s2)c(=O)n(-c2ccccc2)n1C (centres undefined) -0.34%
COc1cccc(/C=C/C(=O)OCC(=O)N2CCCc3ccccc32)c1 0.1%
CCN(C(=O)CSc1nnnn1-c1ccc(OC)cc1)C1CCS(=O)(=O)C1 (centres undefined) -3.64%
CCOC(=O)Cn1c(=O)oc2cc(S(=O)(=O)N(C)Cc3ccco3)ccc21 3.15%
Cc1cccc(OCC(O)CN2CCN(CCN3C(=O)c4cccc5cccc(c45)C3=O)CC2)c1C (centres undefined) -8.18%
COCCNC(=O)/C(C#N)=C/c1cccc(OCc2ccccc2)c1 3.27%
CNC[C@H]1Oc2c(NC(=O)C3CCCCC3)cccc2C(=O)N([C@H](C)CO)C[C@@H]1C 8.42%
OC(c1nc2ccc(F)cc2[nH]1)C(O)c1nc2ccc(F)cc2[nH]1 (centres undefined) 6.32%
NC(=O)NC(=O)CSc1nc2cc([N+](=O)[O-])ccc2n1-c1cccc(C(F)(F)F)c1 -2.07%
CN(C(=O)COC(=O)c1cc(-c2ccco2)nc2ccccc12)C1CCS(=O)(=O)C1 (centres undefined) -3.18%
CCOC(=O)CNC(=O)/C(=C\c1ccc(F)cc1)NC(=O)c1ccccc1 -3%
COc1ccc(-c2onc3ccc(C(C)=O)cc23)cc1 -1.49%
Cc1ccc2c(c1)c1ncn(CCC3=CCCCC3)c(=O)c1n2C 4.46%
Cc1csc(=O)n1CCC(=O)OCC(=O)NNC(=O)c1ccc(Br)cc1 -2.19%
Cc1ccccc1NC(=O)c1nn(-c2ccc(F)c(F)c2)ccc1=O -4.03%
COc1cc(NS(=O)(=O)c2ccc(NC(=S)NC(=O)c3ccc(Br)cc3)cc2)ncn1 -2.01%
NC(=O)c1cc2ccccc2o/c1=N/NC(=O)c1cccc(F)c1 7.74%
Cc1ccc(CSCC(=O)N(C)CC(=O)Nc2cccc(F)c2)cc1 5.39%
O=C(CSc1nnc(CNC(=O)c2ccc(F)cc2)o1)Nc1ccc2c(c1)OCO2 1.15%
COc1cccc(-n2c(Cc3cc(=O)[nH]c(=O)[nH]3)nnc2SCC(=O)Nc2ccccc2)c1 2.57%
CC(=O)Nc1ccc(S(=O)(=O)N2CCN(CCCOc3cc(C)ccc3C)CC2)cc1 -1.56%
CCOC(=O)N1CCN(C(=O)CSc2nc(=O)n3cccc(C)c3n2)CC1 -1%
Cc1ccc(Cn2cc(C(=O)NN)c(=O)c3ccc(F)cc32)cc1 0.01%
CN(C)CCCNC(=O)/C=C/c1ccc(OCc2c(F)cccc2Cl)cc1 5.4%
CCCC1CCC(=NNC(=S)NCCc2ccccc2)CC1 (centres undefined) 1.89%
Cc1ccc(C)c(NS(=O)(=O)c2ccc(OCC(=O)NCc3cccnc3)cc2)c1 4.06%
CC(=O)Oc1cccc(C(=O)Nc2ccccc2NC(=O)c2cccc(OC(C)=O)c2)c1 -2.81%
O=C(Oc1ccc(Br)cc1)c1cccnc1 1.44%
CS(=O)(=O)N(Cc1ccc(Cl)cc1)c1ccc(C(=O)NCCSCc2ccco2)cc1 2.58%
Cc1cc([N+](=O)[O-])c(N2CCC[C@@H]2C(=O)O)c([N+](=O)[O-])c1 3.34%
Cc1cc(OCC(=O)N2CCN(c3ncccn3)CC2)ccc1Cl -0.8%
Cc1ccccc1-n1c(C)cc(/C=N/NC(=O)c2ccc(CN3CCOCC3)cc2)c1C -1.59%
COCCCNC(=O)/C=C/c1ccc(OCc2c(F)cccc2Cl)cc1 11.8%
Cc1ccc(S(=O)(=O)N2CCN(C(=O)COC(=O)CNC(=O)c3ccc(C(C)(C)C)cc3)CC2)c(C)c1 1.73%
COc1ccc(/C=C2\CCCC3C2=NN(C(=O)c2scnc2C)C3c2ccc(OC)cc2)cc1 (centres undefined) -0.54%
CCCNC(=O)CSc1nc(Cc2ccccc2)nc2ccccc12 4.52%

Source: PubChem BioAssay AID434962 (The Scripps Research Institute Molecular Screening Center, 2010)
